For one molecule, outcome results are on record in PubChem BioAssay AID1035475 (Broad Institute, 2014).

Each structure is given as a SMILES string. Measured potencies and affinities stand elsewhere. Results filed as inconclusive are left out. Active and inactive are the calls of the source.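 Rule for the calls: active = fluorescent signal drops by 40% or more, counted as a hit; inconclusive = no clear call, values can overlap the other calls; inactive = the rest, including any activity in the opposite direction.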

The assay in a line: blockers of FN fibrillogenesis by fibroblasts – AH1F cells, Alexa488-FN fluorescence, cherry-picks, dose response (AID 1035475).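 Note: AH1F fibroblasts incorporating labeled fibronectin into their extracellular matrix.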

`C=C1C(=O)O[C@@H]2C[C@@H](C)[C@@H]3C=CC(=O)[C@@]3(C)[C@@H](O)[C@H]12`: the outcome was inactive.
